Results filed as inconclusive are left out. Activity calls are given as the source filed them. Calls come from the whole dose curve; as a rule, active = well fitted activation curve with a large enough effect; inconclusive = small, poorly fitted or top-dose-only effect; inactive = no such curve, though single readings can be large or run the other way.

In PubChem BioAssay AID602477 (National Center for Advancing Translational Sciences (NCATS), 2012) one finds Potency data, which are given here for 40 compounds.

The experiment in a line: FLuc inhibitory activity for the follow-up compounds in a cell-based assay to assess the activity of miR-21. As to conditions: HeLa miR-21-FLuc reporter, luciferase luminescence, 48 h; series mostly up to 38.3 µM. The text has this: NCGC Assay Overview: Firefly (Photinus pyralis) luciferase is one of the most commonly used transcriptional reporters. It is considered one of the more dynamically responsive reporters - that is, responsive to changes in reporter transcription - as it requires no post-translational modifications and is enzymatically active directly after protein synthesis (Wood, 1998). With no endogenous expression in mammalian cells and without the requirement of external excitation, it offers very little background signal, thus generally providing excellent signal to background for most assays. Previous profiling work to determine the prevalence of compounds that affect FLuc enzymatic activity (PubChem AID 411) identified that ~3% of the MLSMR library (then at ~72K) inhibited FLuc (Auld et al., 2008). […] Of the compounds identified in this profile that inhibited FLuc, 151 compounds were selected for further analysis, in an effort to better understand their mode of inhibiting FLuc. The assay described here was to determine the activity of the compounds in a cell-based firefly luciferase reporter gene assay originally designed to identify antagonists of miR-21. Compounds that inhibit miR-21 or compounds that stabilize FLuc intracellularly are identified as active compounds in the assay.
NCGC Assay Protocol Summary: Reagents: In-house detection reagent: 300mM Tris-HCl, 300mM Trizma base, 300mM MgCl, 1% Triton-X100, 5mM DTT, 500uM Coenzyme A trilithium salt (Sigma #C3019),450uM ATP (Sigma #A7699), 1mM D-luciferin sodium salt monohydrate (Biosynth #L8240) HeLa cells stably expressing firefly luciferase (FLuc) under the control of a CMV promoter (upstream) and a miR-21 binding sequence directly downstream of the gene. These cells endogenously express miR-21. Control compounds used were two known firefly luciferase inhibitors (3-(5-(3-chlorophenyl)-1,2,4-oxadiazol-3-yl)benzoic acid and 5-(2-fluorophenyl)-3-phenyl-1,2,4-oxadiazole), and DMSO. Assay Summary: 6uL of HeLa miR-21-FLuc cells in assay buffer (DMEM, Invitrogen #21063-029; 10% FBS, HyClone #SH30071.03) were dispensed at 2000cells/well (3.3 x 10^5 cells/mL) into Greiner solid-white TC-treated 1536-well plates using a Multidrop Combi (Thermo Fisher Scientific). Plates were incubated for one hour at 37 degree Celsius, 95% humidity, 5% CO2. These assay plates were then treated with 23nL of compound or DMSO using a Kalypsys pin tool, which allows for delivery of a 12-point titration of each compound to the assay plate, with a final compound concentration ranging from approximately ~38uM to 0.2nM. Assay plates were then incubated for 48 hours. After incubation, plates were allowed to come to RT for one hour prior to delivery of 3uL of 3X luciferase detection reagent. After a 15 minute incubation to allow for cell lysis, luciferase activity was measured using a ViewLux CCD imager (PerkinElmer), with an average exposure time of 2-12 seconds.
Turning to `Nc1ccc(-c2nc3ccc(N)cc3s2)cc1`, the Potency was 283 nM (active). As for `CCOc1ccc2nc(NC(=O)c3ccoc3C)sc2c1`, the figure is 100 nM (active). As for `Cc1ccc2sc(-c3ccc(N)cc3)nc2c1`, the Potency is 50.4 nM (active).

On to `COc1ccc(-c2nc3ccccc3s2)cc1NC(=O)c1ccc(F)cc1`, for which the Potency is 12600 nM (active). Take `COc1ccc(-c2cccc(C(=O)Nc3cccc(C(=O)O)c3)c2)cc1`: the Potency was 4490 nM (active). `COc1ccc(C(=O)Nc2nc3ccc(OC)cc3s2)cc1`: the Potency was 2830 nM (active).

In the case of `O=C(Nc1ccccc1C(=O)O)c1cc(S(=O)(=O)Nc2cccc(F)c2)ccc1Cl`, the Potency result was “inactive”.

Consider `COc1ccc(CC(=O)Nc2ccc(-c3nc4ccccc4s3)c(C)c2)cc1`, for which the Potency was 14200 nM (active). With `O=C(Nc1ccccc1C(=O)O)c1cccc(NC(=O)c2ccccc2Br)c1`, the Potency entry is “inactive”. In the case of `Cc1ccc2nc(-c3ccc(N)cc3)sc2c1`, the Potency is 35.6 nM (active).

As to `CC(C)c1ccc(-c2nc3ccccc3s2)cc1`, the Potency was 25.2 nM (active). As for `Nc1ccccc1C(=O)Nc1cccc(C(=O)O)c1`, the figure is 11300 nM (active). With `COc1ccc(-c2nc3ccccc3s2)cc1O`, the Potency is 1790 nM (active). Take `Nc1ccc(-c2nc3ccc(C(=O)O)cc3s2)cc1`: the Potency is 14.2 nM (active). As for `Cc1c(NC(=O)c2cc(-n3cnnc3)ccc2Cl)cccc1-c1nc2ccccc2s1`, the figure is 2830 nM (active). Next, `Nc1ccc2nc(-c3ccccc3)sc2c1`: 63.4 nM (active); `Cc1ccc(C(=O)Nc2cccc(C(=O)O)c2)cc1S(=O)(=O)N1CCCC1`: 1000 nM (active). Regarding `COc1ccc2nc(NC(=O)c3ccc(NS(=O)(=O)c4cccs4)cc3)sc2c1`, the Potency was 8950 nM (active).

With `Nc1cccc(-c2nc3ccc(N)cc3s2)c1`, the Potency was 1790 nM (active). Next, `COc1ccc(C(=O)Nc2ccccc2-c2nc3ccccc3s2)c(OC)c1`: 22500 nM (active); `O=C(Nc1ccccc1C(=O)O)c1cc(S(=O)(=O)Nc2ccccc2)ccc1Cl`: “inactive”; `COc1cc(OC)cc(-c2nc3ccccc3s2)c1`: 3560 nM (active). With `O=C(O)c1cccc(NC(=O)c2cccc(S(=O)(=O)N3CCc4ccccc43)c2)c1`, the Potency result was “inactive”. Next, `O=C(Nc1ccccc1-c1nc2ccccc2s1)c1ccc(Br)o1`: 22500 nM (active); `Cc1ccc(C(=O)Nc2ccc(C(=O)O)cc2)cc1S(=O)(=O)Nc1ccccc1`: “inactive”; `Cc1ccc2sc(-c3ccc(NC(=O)c4cc(-n5cnnc5)ccc4Cl)cc3)nc2c1`: 1790 nM (active). For `CC(=O)Oc1ccc(C(=O)Nc2ccccc2C(=O)Nc2ccc(C(=O)O)cc2)cc1`, the Potency result was “inactive”. Next, `COc1c(C)cccc1C(=O)Nc1ccc(-c2nc3ccccc3s2)c(Cl)c1`: 22500 nM (active). Next, `O=C(COC(=O)c1ccccc1[N+](=O)[O-])c1ccc2c(c1)OCO2`: 5040 nM (active); `CN=c1scc(-c2ccccc2F)n1/N=C/c1ccc[nH]1`: “inactive”; `Cc1ccc(S(=O)(=O)N2CCOCC2)cc1C(=O)Nc1ccccc1C(=O)O`: “inactive”. In the case of `NC(=O)Cc1ccc2sc(-c3ccccc3)nc2c1`, the Potency was 1260 nM (active). Regarding `O=C(O)c1cccc(NC(=O)c2ccc(COc3ccc(Cl)cc3)cc2)c1`, the Potency is 12600 nM (active). On to `COc1ccc2nc(NC(=O)c3ccc([N+](=O)[O-])o3)sc2c1`, for which the Potency is 4490 nM (active). Next, `CC(C)CC(=O)Nc1cccc(C(=O)Nc2ccccc2C(=O)O)c1`: “inactive”. As for `COc1cccc(OC)c1C(=O)Nc1cccc(C(=O)Nc2cccc(C(=O)O)c2)c1`, the entry is “inactive”; as for `O=S(=O)(c1ccc(-c2nc3ccccc3s2)cc1)N1CCCC1`, 2000 nM (active); as for `COc1ccc(Br)cc1C(=O)Nc1ccc(C(=O)O)cc1`, 7980 nM (active). As for `COc1ccc2nc(NC(=O)CCc3nc(-c4ccccc4F)no3)sc2c1`, the figure is 2520 nM (active); as for `Cc1ccc2nc(-c3ccc(NC(=O)CN4CCN(C(=O)c5ccco5)CC4)cc3)sc2c1`, 4490 nM (active).
